Shown are actives, neighbours in structure and some others; about 11% of the full set was active somewhere.
FLuc inh: Photinus pyralis luciferase inhibition; purified P. pyralis luciferase, luminescence, biochemical; Potency, µM (series often up to 115 µM), most hits filed as inhibitors; hit rate 2.5% among 76,000; AID 1347043; note: nearly all actives have a fitted effect of over 65% in size
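Purified P. pyralis luciferase (10nM final) in 50mM Tris acetate pH 7.5, 10mM Mg acetate, 0.01% Tween-20, 0.05% BSA with 10uM D-luciferin and 10uM ATP. Compounds titrated qHTS. Luminescence imaged on CCD.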
HEK cytotox: cytotoxic compounds in HEK 293 cells; Potency, µM (doses to about 115 µM), inactives show at the highest dose activity change, negative = cytotoxicity, most hits filed as inhibitors; HEK 293 viability, ATP luminescence (CellTiter-Glo), 48-72 h; AID 1345083; hit rate 6.6% among 94,000; note: nearly all actives have a fitted effect of over 60% in size
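ATP-coupled CellTiter-Glo luminescence served as viability read-out, recorded 10 min after reagent addition at room temperature. HEK 293 cells, 250 cells/well, had been incubated with pintool-transferred compound for 48 or 72 hr at 37 degree Celsius.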
hNpr1 antagonist: antagonists of human natriuretic peptide receptor Npr1 | HEK293 hNpr1 GloSensor cGMP, ANP-stimulated luminescence | Potency, µM (doses to about 46.3 µM), inactives show at the highest dose activity change, negative = inhibition, most hits filed as inhibitors | hit rate 1.6% among 76,000; calls by dose curve; note: nearly all actives have a fitted effect of over 60% in size
Target sequence (P16066 whole entry, looked up): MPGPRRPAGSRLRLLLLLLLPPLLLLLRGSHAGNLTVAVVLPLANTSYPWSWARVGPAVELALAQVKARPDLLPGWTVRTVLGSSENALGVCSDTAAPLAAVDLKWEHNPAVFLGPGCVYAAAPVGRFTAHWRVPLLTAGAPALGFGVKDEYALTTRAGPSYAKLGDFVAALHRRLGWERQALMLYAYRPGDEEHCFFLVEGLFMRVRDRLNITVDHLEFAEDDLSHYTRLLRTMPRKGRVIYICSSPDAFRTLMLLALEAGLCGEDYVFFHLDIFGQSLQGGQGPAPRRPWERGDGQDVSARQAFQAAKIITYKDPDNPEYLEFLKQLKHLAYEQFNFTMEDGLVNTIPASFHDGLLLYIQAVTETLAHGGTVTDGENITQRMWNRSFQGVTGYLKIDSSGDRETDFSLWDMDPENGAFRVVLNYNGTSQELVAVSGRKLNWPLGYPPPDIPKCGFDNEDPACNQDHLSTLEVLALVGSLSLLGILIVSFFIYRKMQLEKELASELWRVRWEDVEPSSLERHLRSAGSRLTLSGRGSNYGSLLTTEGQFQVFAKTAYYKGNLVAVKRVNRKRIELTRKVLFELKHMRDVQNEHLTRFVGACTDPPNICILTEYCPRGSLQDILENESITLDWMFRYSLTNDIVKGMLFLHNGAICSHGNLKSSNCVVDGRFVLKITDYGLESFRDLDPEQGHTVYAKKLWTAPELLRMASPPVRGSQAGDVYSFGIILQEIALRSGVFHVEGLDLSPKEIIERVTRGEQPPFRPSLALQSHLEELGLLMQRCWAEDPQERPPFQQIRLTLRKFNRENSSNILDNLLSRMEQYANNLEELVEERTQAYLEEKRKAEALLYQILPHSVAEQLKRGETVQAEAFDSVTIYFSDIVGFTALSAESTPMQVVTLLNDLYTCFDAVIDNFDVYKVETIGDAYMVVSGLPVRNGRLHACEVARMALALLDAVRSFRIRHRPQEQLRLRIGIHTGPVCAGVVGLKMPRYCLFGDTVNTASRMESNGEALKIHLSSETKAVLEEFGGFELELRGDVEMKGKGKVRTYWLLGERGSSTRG
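Compound pre-incubated 30 min at room temperature on GloSensor-loaded HEK293 cells stably carrying hNpr1 and the pGS-40F cGMP biosensor. Stimulation uses hNppA at 0.1 nM final; luminescence is taken at baseline and 20 min post-agonist.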
3T3 cytotox: kills NIH 3T3 cells; hit rate 4.3% among 94,000; AID 1345082; Potency, µM (top dose mostly 96.7 µM), inactives show at the top dose activity change, negative = cytotoxicity, actives largely listed as inhibitors; NIH 3T3 viability, CellTiter-Glo ATP luminescence, 48-72 h; note: nearly all actives have a fitted effect of over 55% in size
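Cytotoxicity was measured by CellTiter-Glo ATP luminescence after 48 or 72 h compound exposure at 37 °C. Mouse NIH 3T3 fibroblasts were seeded at 400 cells/well and dosed by 23 nL pin transfer.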
The depositor's hits bear a star; [ ] = remark or other dose. Unless noted, calls come from the whole dose curve; as a rule, active = well fitted curve in the direction sought with a large enough effect; inconclusive = small, poorly fitted or top-dose-only effect, or another doubt; inactive = no such curve, though single readings can be large; an effect the other way counts as inactive or inconclusive. % is set by controls: 0 for no effect and ±100 for the full control effect; potency is the fitted concentration of half-maximal effect.

How did Cc1ccc(Cn2c(C3CCN(C(=O)c4ccc(C(C)(C)C)cc4)CC3)n[nH]c2=O)cc1 do in these assays?
FLuc inh: inactive; HEK cytotox: 25.1µM*; hNpr1 antagonist: inconclusive; 3T3 cytotox: 28.2µM*

Results for CC(C)(C)CC(=O)Nc1cnc(-c2ccc(Cl)cc2)nc1 ?
FLuc inh: 0.282µM*; HEK cytotox: 44.7µM*; hNpr1 antagonist: 3.55µM*; 3T3 cytotox: 39.8µM*

Results for COc1ccc(Cn2c(=O)[nH]c3cccnc32)cc1 ?
FLuc inh: inactive; HEK cytotox: -19.1%[172 µM]; hNpr1 antagonist: 1.1%[70.6 µM]; 3T3 cytotox: -13.3%[138 µM]

How did Cc1cnc(CCNS(=O)(=O)c2cccc(F)c2)n1Cc1ccc(F)cc1 do in these assays?
HEK cytotox: 39.8µM*; 3T3 cytotox: inconclusive

What do the screens show for `COc1ccc(C(=O)Nc2ccc([C@H]3OCC(=O)N(C)[C@@H]3CO)cc2)cc1`?
FLuc inh: 70.8µM*; HEK cytotox: -15.7%[172 µM]; hNpr1 antagonist: 0.7%[70.6 µM]; 3T3 cytotox: -19.2%[138 µM]

Results for CC(=O)Nc1ccc(CN2CCn3c(nnc3C3CCNCC3)C2)cc1 ?
FLuc inh: inactive; HEK cytotox: -7.2%[172 µM]; hNpr1 antagonist: -15.8%[70.6 µM]; 3T3 cytotox: 2.4%[138 µM]

Results for CC1(c2ccccc2)N(Cc2ccccc2F)C(=O)OC12CCN(C(=O)Cc1ccc(O)cc1)CC2 (stereo not drawn) ?
FLuc inh: inactive; HEK cytotox: inconclusive; hNpr1 antagonist: 6.0%; 3T3 cytotox: 22.4µM*

What do the screens show for `O=C(C1CCCN1C(=O)c1ccccc1Cl)N1CCC(N2Cc3ccccc3C2=O)CC1` (stereo not drawn)?
HEK cytotox: -16.7%; 3T3 cytotox: -9.4%

What do the screens show for `COCc1ccc2c(c1)c(OC(C)(C)C(=O)NC(C)C)nn2Cc1cccc(OC)c1`?
FLuc inh: inactive; HEK cytotox: inconclusive; hNpr1 antagonist: 1.3%[70.6 µM]; 3T3 cytotox: inconclusive

Results for O=C(Nc1cnc(-c2ccc(Cl)cc2)nc1)c1cccc(F)c1 ?
FLuc inh: 7.94µM*; HEK cytotox: inconclusive; hNpr1 antagonist: -10.6%; 3T3 cytotox: -3.8%

Results for O=C(Nc1cccc(C(F)(F)F)c1)N[C@H]1CO[C@H]2[C@@H]1OC[C@@H]2Nc1nccc(C2CCCC2)n1 ?
FLuc inh: inactive; HEK cytotox: inconclusive; hNpr1 antagonist: -6.2%; 3T3 cytotox: 79.4µM*

How did O=C(c1cccc(Cl)c1)N1CCCC(C(=O)N2CCC(N3CCOCC3=O)CC2)C1 (stereo not drawn) do in these assays?
HEK cytotox: -5.7%; 3T3 cytotox: -27.5%

What do the screens show for `Cc1cc(CN(C)c2ccc(-c3nc(COc4ccccc4)no3)cn2)on1`?
FLuc inh: inconclusive; HEK cytotox: inconclusive; hNpr1 antagonist: 15.8µM*; 3T3 cytotox: inconclusive

Results for Cn1ncc2c(C(=O)NCc3cccs3)cc(-c3ccc(C(F)(F)F)cc3)nc21 ?
HEK cytotox: 35.5µM*; 3T3 cytotox: inconclusive

How did CC(C)c1nc(C2Cc3ccccc3N2C(=O)C2CC2)no1 (stereo not drawn) do in these assays?
FLuc inh: inconclusive; HEK cytotox: -29.1%; hNpr1 antagonist: 1.3%; 3T3 cytotox: -27.4%

How did CSCCNC(=O)c1nc2sccn2c1Br do in these assays?
FLuc inh: inconclusive; HEK cytotox: -8.4%[172 µM]; hNpr1 antagonist: -8.2%[70.6 µM]; 3T3 cytotox: inconclusive

How did CCCNC(=O)N1CCCCCC1CN1CCOCC1 (stereo not drawn) do in these assays?
FLuc inh: inactive; HEK cytotox: 0.1%; hNpr1 antagonist: 0.9%; 3T3 cytotox: inactive

How did COc1ccccc1Nc1ccnc(N2CCC(NC(=O)Cc3cccc(Cl)c3)CC2)n1 do in these assays?
HEK cytotox: inconclusive; 3T3 cytotox: 31.6µM*

What do the screens show for `CCCCCC(=O)N1CC(=O)N(Cc2ccc(C)cc2)CC(O)C1` (stereo not drawn)?
HEK cytotox: -4.1%; 3T3 cytotox: inconclusive

Results for NC(=O)CN1C(=O)CO[C@H]2CN(Cc3ccc4c(c3)OCO4)C[C@H]21 ?
FLuc inh: inactive; HEK cytotox: -14.6%[172 µM]; hNpr1 antagonist: -16.0%[70.6 µM]; 3T3 cytotox: -10.2%[138 µM]

How did COCc1ccc2c(c1)c(OC(C)(C)C(N)=O)nn2Cc1cccc(OC)c1 do in these assays?
FLuc inh: inactive; HEK cytotox: inconclusive; hNpr1 antagonist: 6.5%[70.6 µM]; 3T3 cytotox: inconclusive

How did O=C(c1ccc(C(F)(F)F)cc1)N1CCC(c2nn(Cc3ccccc3)c(=O)[nH]2)CC1 do in these assays?
FLuc inh: inactive; HEK cytotox: -5.9%; hNpr1 antagonist: 12.7%; 3T3 cytotox: inconclusive

What do the screens show for `Cc1cccc(NC(=O)N2CCc3c(c4cc(F)ccc4n3C)C2)c1`?
FLuc inh: inconclusive; HEK cytotox: inconclusive; hNpr1 antagonist: -15.4%; 3T3 cytotox: inconclusive

What do the screens show for `CN(C)c1cccc(-c2cnc(Nc3ccc4c(c3)OCCO4)c3c2CCO3)c1`?
FLuc inh: 3.55µM*; HEK cytotox: inconclusive; hNpr1 antagonist: inconclusive; 3T3 cytotox: -22.6%[138 µM]

What do the screens show for `COc1ccc(-c2cc(-c3c(C)noc3C)c3cncn3c2)cc1OC`?
FLuc inh: inactive; HEK cytotox: inconclusive; hNpr1 antagonist: -6.0%[70.6 µM]; 3T3 cytotox: 22.4µM*

Results for O=C(Nc1ccccc1)N1CCC(CCc2nc(C3CCOCC3)no2)CC1 ?
HEK cytotox: 39.8µM*; 3T3 cytotox: inconclusive

What do the screens show for `COc1ccc(CN2C(=O)[C@@H]3C[C@@H](CN3Cc3ccccc3)Oc3ccccc32)cc1`?
FLuc inh: inactive; HEK cytotox: 50.1µM*; hNpr1 antagonist: -22.5%[70.6 µM]; 3T3 cytotox: inconclusive

How did CCCn1cc(-c2ccncc2)cc1C(=O)N1CCN(c2ccccc2F)CC1 do in these assays?
FLuc inh: inactive; HEK cytotox: 44.7µM*; hNpr1 antagonist: -19.9%; 3T3 cytotox: inconclusive

How did CCCS(=O)(=O)N[C@H]1C[C@@H](c2nc(-c3ccc4c(c3)OCO4)no2)N(C)C1 do in these assays?
FLuc inh: 44.7µM*; HEK cytotox: inconclusive; hNpr1 antagonist: 1.5%[70.6 µM]; 3T3 cytotox: -25.1%[174 µM]

How did CCCNC(=O)c1cccc2c1CCN2S(=O)(=O)c1ccc(C)cc1 do in these assays?
FLuc inh: inactive; HEK cytotox: inconclusive; hNpr1 antagonist: inconclusive; 3T3 cytotox: inconclusive

How did COc1cccc(C(=O)N2CCC(c3n[nH]c(=O)n3-c3ccc(C)cc3)CC2)c1 do in these assays?
FLuc inh: inactive; HEK cytotox: -5.5%; hNpr1 antagonist: 3.0%; 3T3 cytotox: 35.5µM*

How did CCNc1ccnc(NC2CCCc3c2cnn3-c2ccc(C)c(C)c2)n1 (stereo not drawn) do in these assays?
FLuc inh: inconclusive; HEK cytotox: 39.8µM*; hNpr1 antagonist: 2.8%; 3T3 cytotox: 28.2µM*

How did CC(=O)N1CCC(Oc2ccccc2-c2nc(-c3ccccc3)no2)C1 (stereo not drawn) do in these assays?
FLuc inh: inactive; HEK cytotox: inconclusive; hNpr1 antagonist: 12.0%; 3T3 cytotox: inconclusive

What do the screens show for `O=C1CC(c2ccccc2)N(C(=O)CNC(=O)c2ccc3ccccc3n2)CCCCCN1` (stereo not drawn)?
FLuc inh: inactive; HEK cytotox: -2.1%; hNpr1 antagonist: -19.9%; 3T3 cytotox: -18.4%

Screening data (PubChem)
